Assay outcomes from PubChem BioAssay.
This is a sample that favours compounds with a hit; in the whole collection about 2.4% have one here.
Cruzain noTriton: qHTS Assay for Promiscuous and Specific Inhibitors of Cruzain (without detergent). Cruzipain (Trypanosoma cruzi), P25779. purified cruzain, Z-FR-AMC fluorescence, no detergent. Potency, µM, usual class: inhibitors. actives 2.3% (n = 200,000); further: nearly all actives have a fitted effect of over 40% in size
Target sequence (P25779 123-467 limits assumed): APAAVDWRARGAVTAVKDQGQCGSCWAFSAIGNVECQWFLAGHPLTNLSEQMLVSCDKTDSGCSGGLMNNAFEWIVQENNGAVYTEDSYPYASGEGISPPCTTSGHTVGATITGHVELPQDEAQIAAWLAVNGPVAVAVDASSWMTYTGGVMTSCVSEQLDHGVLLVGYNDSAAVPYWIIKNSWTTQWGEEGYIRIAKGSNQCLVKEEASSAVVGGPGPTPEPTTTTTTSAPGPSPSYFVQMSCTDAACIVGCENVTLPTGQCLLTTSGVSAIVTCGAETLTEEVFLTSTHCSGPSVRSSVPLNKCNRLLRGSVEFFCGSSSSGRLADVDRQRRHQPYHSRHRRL
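Purified cruzain at 1.5 nM, pre-incubated 15 min with compound at room temperature in 100 mM sodium acetate pH 5.5, 5 mM DTT, 0.00005% Triton X-100. Reaction started with 2 uM Z-FR-AMC; AMC fluorescence increase over 60 s gives rate.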
Cruzain inh Det: qHTS Assay for Promiscuous and Specific Inhibitors of Cruzain (with detergent); Cruzipain (Trypanosoma cruzi), P25779; purified cruzain, Z-FR-AMC fluorescence, 0.01% Triton; Potency, µM, usual class: inhibitors; actives 0.43% (n = 200,000); AID 1478, 2009; further: nearly all actives have a fitted effect of over 40% in size
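Detergent-containing arm of a paired screen for aggregation-based inhibition: 0.01% Triton X-100 present. Cruzain at 1.5 nM cleaved 2 uM Z-FR-AMC at pH 5.5 with 5 mM DTT; AMC fluorescence gain over 60 s measured activity.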
Numbers stand for hits; . = inactive; ? = inconclusive. The call rests on the fitted dose curve; in most records, active means well fitted curve in the direction sought with a large enough effect; inconclusive means small, poorly fitted or top-dose-only effect, or another doubt; inactive means no such curve, though single readings can be large; an effect the other way counts as inactive or inconclusive.

SMILES | Cruzain noTriton | Cruzain inh Det
C[C@H]1CC(C)(C)C[C@@](OCCN2CCCCC2)(c2ccccc2)C1 | . | .
COc1ccc(OC)c(NC(=O)CSc2nnc3ccc4ccccc4n23)c1 | ? | .
Cc1c(Cl)ccc2sc(N3CCN(C(=O)CCS(=O)(=O)c4ccc(F)cc4)CC3)nc12 | . | .
Cc1ccc(C(=O)COC(=O)c2ccccc2NC(=O)c2ccccc2)cc1[N+](=O)[O-] | ? | .
O=C(Nc1ccc(Cl)cc1)[C@@H]1[C@@H]2C(=O)N(c3ccc(Cl)cc3Cl)C(=O)[C@@H]2[C@H]2C=CC=NN21 | 16µM | .
COc1cc2c(cc1NC(=O)CSc1ccc(C)cc1)oc1ccccc12 | . | .
CCOc1ccc(-c2nn(-c3ccccc3)cc2C2NC(=O)NC(C)=C2C(=O)OC(C)C)cc1C (stereo not given) | . | .
CC(=O)c1ccc(NC(=O)C(C)OC(=O)c2ccc(NS(=O)(=O)c3ccc(F)c(F)c3)cc2)cc1 (stereo not given) | 16µM | .
COc1ccc(-c2cc3nc(C)c(CCC(=O)Nc4cccc(C(F)(F)F)c4)c(C)n3n2)c(OC)c1 | ? | .
c1ccc2c(c1)[nH]c1cnccc12 | . | .
Cc1c(Cl)cccc1NC(=O)CSc1ncc(S(=O)(=O)c2ccc(C(C)C)cc2)c(=O)[nH]1 | ? | 28µM
COc1ccc(-c2nn(-c3ccccc3)cc2C(=O)OCC(=O)c2ccc(C)c([N+](=O)[O-])c2)cc1 | 25µM | .
O=C(COc1ccc2c(c1)OCO2)Nc1ccc2c(c1)oc1ccccc12 | 10µM | .
Cc1cccc(Cn2c(=O)n(CCCCC(=O)NCc3ccc4c(c3)OCO4)c(=O)c3ccccc32)c1 | . | .
CC1=C(c2ccc(C)c(C)c2)S(=O)(=O)N=C1N1CCC(C(=O)Nc2cccc(F)c2)CC1 | . | .
O=C(OCc1nc2scc(-c3ccccc3)c2c(=O)[nH]1)c1cc(Cl)ccc1[N+](=O)[O-] | 31.6µM | .
CCOc1ccc(OCC)c(NS(=O)(=O)c2c(C(=O)N3CCC(C)CC3)c(C)n(C)c2C)c1 | ? | .
COc1ccc(-c2nc3c(C#N)c[nH]n3c2NC2CCCC2)cc1 | . | .
CCN(CC)c1ccc(N2C(=O)/C(=C\c3cccs3)SC2=S)cc1 | 25µM | .
COc1cc(OC)cc(-c2nc3nc(C)c(CCC(=O)Nc4ccc(C)c(C)c4)c(C)n3n2)c1 | . | .
Nc1c(S(=O)(=O)c2ccccc2)c2nc3ccccc3nc2n1/N=C/c1cccc(O)c1 | . | .
Cc1ccc(OCC(=O)NC(=S)Nc2ccc(Br)c(C)n2)cc1 | 16µM | .
O=C(NCC(c1ccco1)S(=O)(=O)c1cccs1)c1ccc(C(F)(F)F)cc1 (stereo not given) | . | .
CCOC(=O)c1ccc(NC(=O)N2CCOc3ccccc32)cc1 | 10µM | .
COC(=O)N[C@@H](c1cccc(F)c1)[C@@H](C)[N+](=O)[O-] | . | .
SMILES | Cruzain noTriton | Cruzain inh Det
Fc1ccc(Nc2c3c(nc4nncn24)CCC3)cc1 | . | .
Cc1cc2cc3c(C)cc(=O)oc3c(C)c2o1 | . | .
COc1cc2c(cc1NC(=O)CSc1nnnn1-c1ccccc1)oc1ccccc12 | 31.6µM | .
Cc1cccc(C(=O)Nc2ccc(C(=O)/C=C/c3cccnc3)cc2)c1 | ? | .
O=C(Nc1nnc(Cc2c[nH]c3ccccc23)s1)c1ccc(Cl)cc1Cl | 25µM | .
Cc1ccc2cccnc2c1 | . | .
CC(C)=NNc1nc(-c2ccccc2)cs1 | . | .
c1ccc2[nH]c(CSc3nc4ccccc4o3)nc2c1 | 13µM | .
CC1CCc2sc(NC(=S)NC(=O)c3ccccc3)c(C#N)c2C1 (stereo not given) | 25µM | .
O=C(Cc1cccs1)Nc1nc(-c2ccccc2)cs1 | . | .
N#Cc1c(NC(=O)c2ccc(-c3ccccc3[N+](=O)[O-])o2)sc2c1CCCC2 | ? | .
COC(=O)C(CCSC)Nc1ncnc2onc(-c3ccc(F)cc3)c12 (stereo not given) | . | .
Cc1[nH]c2ccccc2c1/C=N/Nc1ccc(F)cc1F | ? | .
COc1cc2c(cc1NC(=O)COC(=O)c1ccc(C(C)(C)C)cc1)oc1ccccc12 | 12.6µM | .
COc1ccc(S(=O)(=O)N(C)c2ccc(OCC(=O)Nc3cc(C)on3)cc2)cc1 | . | .
Cc1ccc(S(=O)(=O)N2CCCOC2CNC(=O)C(=O)NCCc2c[nH]c3ccccc23)cc1 (stereo not given) | ? | .
Cc1ccccc1Cc1c(C)nc2c(C(=O)NCc3ccc4c(c3)OCO4)cnn2c1C | . | .
CC(C)c1ccc2[nH]c(O)c(N=NC(=O)c3cccc(S(=O)(=O)N4CCCCC4)c3)c2c1 | 25µM | .
Cc1cccc(C(=O)NCC(c2cccs2)S(=O)(=O)c2cccs2)c1 (stereo not given) | . | .
CN1[C@@H]2CC(OC(=O)[C@@H](CO)c3ccccc3)C[C@@H]1[C@H]1O[C@H]12 (stereo not given in full) | . | .
CCCCCCCCCCCCCCCC(N)=O | . | .
COc1ccc(N2CCN(S(=O)(=O)c3ccc(Cl)c(C(F)(F)F)c3)CC2)cc1 | 16µM | .
CC(C)Cn1cc(C(=O)N2CCN(c3cccc(Cl)c3)CC2)c2c3ccccc3n(C)c2c1=O | . | .
CC(C)Cn1nnnc1S(=O)(=O)Cc1cccc(C#N)c1 | . | .
COC(=O)c1cc2sc(Cl)cc2n1CC(=O)Nc1cc(OC)cc(OC)c1 | . | .
SMILES | Cruzain noTriton | Cruzain inh Det
COc1ccc2c(CNC3CCCCCC3)c(C(=O)O)n(Cc3ccccc3F)c2c1 | . | .
COc1ccc2cc(C(=O)N/N=C/c3sc4ccccc4c3O)ccc2c1 | ? | 28µM
CCOC(=O)c1ccc(NC(=O)Nc2ccn(C)n2)cc1 | . | .
O=C(c1ccc(Cl)cc1)n1nc(-c2ccco2)nc1NCc1cccs1 | . | .
CCc1ccc(Sc2cc(C(=O)NCCCN3CCC(C)CC3)c3ccccc3n2)cc1 | . | .
O=C(Nc1ccc(O)c(-c2nc3ccccc3o2)c1)C1(c2ccc(Cl)cc2)CCCC1 | 5µM | .
COc1ccc(-c2nc3sc(CCNC(=O)c4ccccc4C)c(C)n3n2)cc1 | . | .
Cc1cccc(C)c1-n1ncc(C(=O)N2CCN(c3ncccn3)CC2)c1C1CCN(C(=O)OC(C)(C)C)CC1 | . | .
CCn1c(=O)c(C(=O)NNS(=O)(=O)c2ccc(C)cc2)c(O)c2ccccc21 | . | .
CNc1nc(-c2ccccc2)nc(-c2ccccc2)c1C#N | 7.9µM | .
Clc1ccc(Cl)c(Cl)c1Cl | . | .
Cc1c(C(=O)OCc2nc3scc(-c4ccccc4)c3c(=O)[nH]2)cccc1[N+](=O)[O-] | ? | .
CC(CCc1ccccc1)NC(=O)c1ccc(C(=O)NC(C)CCc2ccccc2)cc1 (stereo not given) | 25µM | .
CCOc1ccc2nc(NC3=NC(C)(C)C=C(C)N3)nc(C)c2c1 | 15.8µM | 28.2µM
O=C(NCCc1cccs1)C12CN(Cc3ccccc3)CC1C(c1cccc([N+](=O)[O-])c1)=NO2 (stereo not given) | 13µM | .
O=C(NCc1ccc2c(c1)OCO2)c1ccc2c(c1)N(Cc1ccccc1F)C(=O)c1ccccc1S2 | ? | .
CCCCOCCCn1c(-c2ccco2)nc2nc3ccccc3nc21 | ? | 28µM
